Source: paper PMC5700166

target: T1, GST-Aq-NF-kB (Amphimedon queenslandica, UniProt A9Y5G7 2-389); test: protein-binding microarray (PBM); PBM: ~300 nM protein, 6 mM HEPES pH 7.8, 80 mM KCl, 0.5 mM EDTA, 0.5 mM EGTA, 6% glycerol, 35 ng/ul poly-dIdC, 1% milk, 1 h, room temperature; Ap Aiptasia and Nv Nematostella (sea anemones) / Co Capsaspora / Aq Amphimedon (sponge) / Dm Drosophila / Hu human; RHD is the Rel homology domain; high values mean tight binding; details: dsDNA, one strand shown
T1 sequence: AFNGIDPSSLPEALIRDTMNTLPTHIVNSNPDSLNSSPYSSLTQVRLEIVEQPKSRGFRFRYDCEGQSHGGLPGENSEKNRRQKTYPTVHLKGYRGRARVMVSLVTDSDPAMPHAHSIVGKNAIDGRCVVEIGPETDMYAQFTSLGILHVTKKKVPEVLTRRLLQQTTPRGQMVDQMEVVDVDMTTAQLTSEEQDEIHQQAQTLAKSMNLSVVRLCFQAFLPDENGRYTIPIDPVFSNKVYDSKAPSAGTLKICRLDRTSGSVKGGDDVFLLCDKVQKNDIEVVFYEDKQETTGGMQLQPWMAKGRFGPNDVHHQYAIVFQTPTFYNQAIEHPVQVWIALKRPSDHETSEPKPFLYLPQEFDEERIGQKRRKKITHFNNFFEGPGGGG

Row | Sequence | binding signal [z-score]
1 | CCGATTAACATCAAAATTTCCGTTGATGTTAATCGGGTCTTGATTCGCTTGACGCTGCTG | 1.64
2 | CCGATTAACATCACGGATATTCCTGATGTTAATCGGGTCTTGATTCGCTTGACGCTGCTG | 1.34
3 | CCGATTAACATCACGGAGTTTCCTGATGTTAATCGGGTCTTGATTCGCTTGACGCTGCTG | 3.34
4 | CCGATTAACATCACGGAAGTTCCTGATGTTAATCGGGTCTTGATTCGCTTGACGCTGCTG | 2.56
5 | CCGATTAACATCACGGAATCTCCTGATGTTAATCGGGTCTTGATTCGCTTGACGCTGCTG | 2.17
6 | CCGATTAACATCACGGAATGTCCTGATGTTAATCGGGTCTTGATTCGCTTGACGCTGCTG | 1.82
7 | CCGATTAACATCAGGACATTCCATGATGTTAATCGGGTCTTGATTCGCTTGACGCTGCTG | 1.23
8 | CCGATTAACATCAAGGACATTCCTGATGTTAATCGGGTCTTGATTCGCTTGACGCTGCTG | 1.43
9 | CCGATTAACATCAGGGCAGTCCATGATGTTAATCGGGTCTTGATTCGCTTGACGCTGCTG | 1.1
10 | CCGATTAACATCACGGACTGTCCTGATGTTAATCGGGTCTTGATTCGCTTGACGCTGCTG | 2.22
11 | CCGATTAACATCAGGAAGTTCCATGATGTTAATCGGGTCTTGATTCGCTTGACGCTGCTG | 1.48
12 | CCGATTAACATCAGAATTGCCCATGATGTTAATCGGGTCTTGATTCGCTTGACGCTGCTG | 1.1
13 | CCGATTAACATCAGGAAATGTCCTGATGTTAATCGGGTCTTGATTCGCTTGACGCTGCTG | 1.67
14 | CCGATTAACATCACGAAATTTCCTGATGTTAATCGGGTCTTGATTCGCTTGACGCTGCTG | 1.65
15 | CCGATTAACATCAGAATTTCCGCTGATGTTAATCGGGTCTTGATTCGCTTGACGCTGCTG | 1.06
16 | CCGATTAACATCAAGGAATGTCCTGATGTTAATCGGGTCTTGATTCGCTTGACGCTGCTG | 1.74
17 | CCGATTAACATCACGGCATTTCCTGATGTTAATCGGGTCTTGATTCGCTTGACGCTGCTG | 1.96
18 | CCGATTAACATCAGGAAGTGCCCTGATGTTAATCGGGTCTTGATTCGCTTGACGCTGCTG | 2.55
19 | CCGATTAACATCAAGGCATTTCCTGATGTTAATCGGGTCTTGATTCGCTTGACGCTGCTG | 1.06
20 | CCGATTAACATCAGGCATTTCCATGATGTTAATCGGGTCTTGATTCGCTTGACGCTGCTG | 1.13

Row | Sequence | binding signal [z-score]
21 | CCGATTAACATCAGGAAACTTCCTGATGTTAATCGGGTCTTGATTCGCTTGACGCTGCTG | 1.43
22 | CCGATTAACATCAAAATTTCCGCTGATGTTAATCGGGTCTTGATTCGCTTGACGCTGCTG | 1.48
23 | CCGATTAACATCAGGACAGTCCATGATGTTAATCGGGTCTTGATTCGCTTGACGCTGCTG | 1.46
24 | CCGATTAACATCAAGAAATTCCTTGATGTTAATCGGGTCTTGATTCGCTTGACGCTGCTG | 1.02
25 | CCGATTAACATCAGGAACTGCCCTGATGTTAATCGGGTCTTGATTCGCTTGACGCTGCTG | 2.36
26 | CCGATTAACATCAAGGAACTTCCTGATGTTAATCGGGTCTTGATTCGCTTGACGCTGCTG | 1.83
27 | CCGATTAACATCACGGAGAATCCTGATGTTAATCGGGTCTTGATTCGCTTGACGCTGCTG | 1.18
28 | CCGATTAACATCAGGAATCGCCCTGATGTTAATCGGGTCTTGATTCGCTTGACGCTGCTG | 2.28
29 | CCGATTAACATCAAAAATATTCCTGATGTTAATCGGGTCTTGATTCGCTTGACGCTGCTG | 1
30 | CCGATTAACATCAGCAAAATTCCTGATGTTAATCGGGTCTTGATTCGCTTGACGCTGCTG | 1.04
31 | CCGATTAACATCACGGAAAAGCCTGATGTTAATCGGGTCTTGATTCGCTTGACGCTGCTG | 1.34
32 | CCGATTAACATCAAGATCCCTTGTGATGTTAATCGGGTCTTGATTCGCTTGACGCTGCTG | 1.08
33 | CCGATTAACATCAGGAATAGCCCTGATGTTAATCGGGTCTTGATTCGCTTGACGCTGCTG | 1.9
34 | CCGATTAACATCAGGAATGTCCATGATGTTAATCGGGTCTTGATTCGCTTGACGCTGCTG | 1.06
35 | CCGATTAACATCAGGAAAGTTCCTGATGTTAATCGGGTCTTGATTCGCTTGACGCTGCTG | 1.9
36 | CCGATTAACATCAGAGAATTTCCTGATGTTAATCGGGTCTTGATTCGCTTGACGCTGCTG | 1.55
37 | CCGATTAACATCAACGGAATTTCTGATGTTAATCGGGTCTTGATTCGCTTGACGCTGCTG | 1
38 | CCGATTAACATCAGGAAATCTCCTGATGTTAATCGGGTCTTGATTCGCTTGACGCTGCTG | 1.25
39 | CCGATTAACATCAGAGAAATTCCTGATGTTAATCGGGTCTTGATTCGCTTGACGCTGCTG | 1.65
